# PubChem BioAssay (NCATS)
# “And” between values parts separate entries of the source, which are not always exact repeats. Equal entries are not always repeated. Inconclusive results are not listed. Entries that show only a call come without a potency. The source made the active and inactive calls. Unless noted, calls follow the shape of the dose curve; as a rule, active = well fitted curve in the direction sought with a large enough effect; inconclusive = small, poorly fitted or top-dose-only effect, or another doubt; inactive = no such curve, though single readings can be large; an effect the other way counts as inactive or inconclusive.
# Legend:
# [1] = Cell Viability - Hek293 (AID 427;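 active = compounds whose dose-response curve shows a full or clear partial loss of cell viability, called from curve shape rather than a numeric limit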;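 also: potency is read from the fitted curve at half-maximal effect; cells exposed to compound for 40 hours at 37 °C before reading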); settings: qHTS
# Summary of the method: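 qHTS, human embryonic kidney (adenovirus-transformed) cells; 40 hr cpd, 37 °C; CellTiter-Glo ATP luminescence. Norm: DMSO = 0, 100 uM tamoxifen = 100% inhibition. Hill-fit AC50.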
# [2] = Cell Viability - N2a (AID 540); settings: N2a mouse neuroblastoma cell viability; activity change, negative = cytotoxicity: at 92.2 µM (top of the series); also: nearly all actives have a fitted effect of over 45% in size; also: potency is read from the fitted curve at half-maximal effect
# Summary of the method: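 CellTiter-Glo ATP luminescence, read 20 min after reagent at room temperature, reported viability following 40 h compound treatment at 37 °C. N2a mouse neuroblastoma cells seeded 1500/well; Hill equation gave AC50.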
# [3] = Cell Viability - SH-SY5Y (AID 544); settings: SH-SY5Y neuroblastoma cell viability; viability change, negative = cytotoxic: at 92.2 µM (top of the series);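 also: cells exposed to compound for 40 hours; nearly all actives have a fitted effect of over 55% in size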; also: potency is read from the fitted curve at half-maximal effect
# Summary of the method: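 Cytotoxicity measured via ATP-dependent luciferase luminescence (CellTiter-Glo) following 40 h, 37 °C exposure of 1500 SH-SY5Y cells per well. Concentration-response data were fitted with the standard Hill equation to give AC50.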
# [4] = Cellular Toxicity (caspase-3) SHSY5Y (AID 657); settings: SH-SY5Y caspase-3 activation, DMSO zero, 10 µM staurosporine = 100%; series mostly up to 91.7 µM;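 also: cells exposed to compound for 16 hours at 37 °C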
# Summary of the method: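 Luminescent caspase-3/7 readout (aminoluciferin release) in SH-SY5Y cells after 16 h compound exposure in complete medium. Activity scaled between DMSO basal and 10 uM staurosporine as 100%; concentration-response fitted to Hill equation for AC50.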
# [5] = Cellular Toxicity (caspase-3) Mesangial (AID 660); settings: mesangial cells, normalized: DMSO 0%, 100 µM tamoxifen 100%; series mostly up to 91.7 µM;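 also: combined caspase 3 and 7 activity read by Caspase-Glo luminescence; cells exposed to compound for 16 h before the caspase read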
# Summary of the method: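 Caspase 3/7 activation measured by Caspase-Glo 3/7 luminescence (20 min, room temperature) following 16 h exposure of mesangial cells (1000/well); AC50 from Hill-equation fit, normalized to DMSO and 100 uM tamoxifen.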
# [6] = Cellular Toxicity (caspase-3) H-4-II-E (AID 663); settings: H-4-II-E rat hepatoma; Potency: caspase-3 activation; series mostly up to 92.2 µM;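 also: cells exposed to compound for 16 hr before readout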
# Summary of the method: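 Caspase 3/7 activation measured by luminescent aminoluciferin substrate cleavage after 16 hr compound treatment of H-4-II-E cells in complete medium. Increase normalized between DMSO (basal) and 100 uM tamoxifen (100%); Hill-equation AC50 from concentration-response.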
# [7] = Cellular Toxicity (caspase-3) NIH 3T3 (AID 666); settings: NIH 3T3 caspase-3 activation, apoptosis/toxicity; series mostly up to 92.2 µM;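 also: caspase signal read after 16 h compound exposure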
# Summary of the method: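 Caspase-Glo 3/7 luminescence reported caspase activation in 1000 NIH 3T3 cells/well after 16 h compound exposure at 37 C. DMSO set basal and 100 uM tamoxifen set 100% stimulation; concentration-response modeled with the Hill equation for AC50.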
# [8] = Cell Viability - LYMP2-001 (AID 921); settings: LYMP2-001 lymphoblastoid cell viability; series mostly up to 92.2 µM;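 also: cells exposed to compound for 24 h at 37 °C; nearly all actives have a fitted effect of over 70% in size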; also: potency is read from the fitted curve at half-maximal effect
# Summary of the method: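 CellTiter-Glo luminescence (intracellular ATP) after 24 hr compound exposure at 37 C, 2500 lymphoblastoid cells/well in complete medium. AC50 fitted with standard Hill equation; tetraoctylammonium bromide positive control.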
# [9] = Cell Viability - LYMP2-009 (AID 968); settings: LYMP2-009 lymphoblastoid cell viability; series mostly up to 92.2 µM;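 also: cells exposed to compound for 24 h at 37 °C; nearly all actives have a fitted effect of over 55% in size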; also: potency is read from the fitted curve at half-maximal effect
# [10] = Cell Viability - LYMP2-006 (AID 978); settings: LYMP2-006 lymphoblastoid cell viability, qHTS; series mostly up to 92.2 µM;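 also: cells exposed to compound for 24 hours; nearly all actives have a fitted effect of over 60% in size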; also: potency is read from the fitted curve at half-maximal effect
# Summary of the method: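 qHTS, 1536-well; 2500 cells/well, 5 hr 37 C; cpd 24 hr 37 C; CellTiter-Glo 30 min RT; luminescence. Tetraoctylammonium bromide pos. ctrl. AC50 via Hill eqn.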
# [11] = biological target: Vitamin D3 receptor (Homo sapiens) (UniProt P11473); test: qHTS assay for small molecule antagonists of vitamin D receptor signaling (AID 588541; calls by dose curve;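 also: receptor activated by calcitriol during compound treatment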); settings: HEK293T VDR-UAS-bla, beta-lactamase ratio, antagonist mode; series mostly up to 76.7 µM
# Summary of the method: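 Antagonist-mode beta-lactamase reporter assay: HEK293T VDR-UAS-bla cells were exposed to titrated compound alongside 1-alpha,25-dihydroxyvitamin D3 at 3 nM final for 16 h. Values were normalized to the 50 nM agonist control and DMSO basal, with IC50 and efficacy from Hill equation fits.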
# [12] = qHTS assay for small molecule agonists of retinoid X receptor alpha signaling (AID 588544; calls by dose curve); settings: HEK293T RXRa-UAS-bla, beta-lactamase reporter, 18 h; 530 nm emission
# [13] = biological target: Retinoic acid receptor RXR-alpha (Homo sapiens) (UniProt P19793); test: as above; settings: HEK293T RXRa-UAS-bla, beta-lactamase reporter, 18 h; series mostly up to 76.7 µM
# [14] = biological target: Thyroid hormone receptor beta (Homo sapiens) (UniProt P10828); test: qHTS assay for small molecule antagonists of thyroid hormone receptor beta signaling (AID 588547; active = well fitted inhibition curve with a large enough effect in the signal ratio, with a control signal flat, not every such curve was filed as active; the % refers to the signal ratio;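 also: cells stimulated with 0.4 nM T3 agonist during compound exposure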); settings: TR-UAS-bla HEK293, beta-lactamase ratio, antagonist mode, 18 h
# Summary of the method: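 Inhibition of T3-driven (0.4nM final) beta-lactamase reporter activity was measured over 0.59 nM to 92 uM compound after 18 h at 37 C. The cells were GripTite HEK293 TR-UAS-bla in charcoal/dextran-stripped serum, with CCF4 ratio read-out and IC50 from Hill fits.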
# [15] = qHTS assay for small molecule disruptors of the mitochondrial membrane potential - 1 hr assay (AID 651754; calls by dose curve; also: nearly all actives have a fitted effect of over 35% in size; also: potency is read from the fitted curve at half-maximal effect); settings: series mostly up to 92.2 µM
# Summary of the method: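 Mitochondrial potential in living HepG2 cells after 1 hr compound treatment at 37C was read with Mito-MPS dye added for a further 30 min. Red aggregate and green monomer fluorescence were measured; loss of potential leaves dye as cytoplasmic monomers.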
# [16] = biological target: Nuclear receptor ROR-gamma (Homo sapiens) (UniProt P51449); test: qHTS assay for small molecule antagonists of the retinoid-related orphan receptor gamma (ROR-gamma) signaling pathway (AID 651802); settings: ROR-gamma antagonist cell reporter assay; series mostly up to 92.2 µM; also: nearly all actives have a fitted effect of over 60% in size; also: potency is read from the fitted curve at half-maximal effect
# Summary of the method: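 Luminescence (One-Glo, 30 min RT) measured 16 h after compound addition and doxycycline induction at 37C. Reporter: RORE-luciferase under TET-inducible ROR-gamma in CHO cells.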
# [17] = qHTS assay for small molecule agonists of the antioxidant response element (ARE) signaling pathway measured by Nrf2-dependant transcriptional activity - cell viability counter screen (AID 720653; active = well fitted curve in the direction sought with a large enough effect in the repeat runs; an effect the other way counts as inactive or inconclusive); settings: ARE-bla HepG2 viability, CellTiter-Glo ATP luminescence, 16 h; stronger effect = lower value
# Summary of the method: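 Cytotoxicity counter screen: intracellular ATP quantified by CellTiter-Glo luminescence in the same ARE-bla HepG2 plates, after 16 h compound exposure and a 2 h beta-lactamase substrate step.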
# [18] = qHTS assay for cell viability of HEK293 cells (AID 743288); settings: ATP luminescence (CellTiter-Glo), 18 h, stronger effect = lower value; also: nearly all actives have a fitted effect of over 50% in size
# Summary of the method: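 ATP luminescence (CellTiter-Glo) reports metabolically competent cell number after parental HEK293 cells, 2,000/well, were treated with DMSO-dissolved compounds for 18 h at 37 C; reagent incubation 30 min, room temperature.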
# [19] = MultiTox-Fluor Cytotoxicity Assay - LYMP1-002 - Dead Cells (AID 960); settings: LYMP1-002 lymphoblastoid cells, dead-cell protease fluorescence; series mostly up to 46.1 µM; also: nearly all actives have a fitted effect of over 60% in size; also: potency is read from the fitted curve at half-maximal effect
# Summary of the method: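 Dead-cell fluorescence (Ex/Em 485/520) after 16 h compound exposure at 37 C of LYMP1-002 lymphoblastoid cells in complete medium; AC50 by Hill equation, with data scaled between DMSO and 15 uM tetraoctylammonium bromide.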
# [20] = qHTS assay for small molecule disruptors of the mitochondrial membrane potential - 5 hr assay (AID 651755; calls by dose curve; also: nearly all actives have a fitted effect of over 40% in size; also: potency is read from the fitted curve at half-maximal effect); settings: JC-1-type ratio dye; series mostly up to 92.2 µM
# Summary of the method: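 Membrane-potential dye readout: red aggregate (540 ex/590 em) versus green monomer (490 ex/535 em) fluorescence after 30 min dye loading, following 5 hr compound exposure at 37C of overnight-plated HepG2 cells.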
# Retinoic acid receptor RXR-alpha (Homo sapiens), sequence (P19793 whole entry, looked up): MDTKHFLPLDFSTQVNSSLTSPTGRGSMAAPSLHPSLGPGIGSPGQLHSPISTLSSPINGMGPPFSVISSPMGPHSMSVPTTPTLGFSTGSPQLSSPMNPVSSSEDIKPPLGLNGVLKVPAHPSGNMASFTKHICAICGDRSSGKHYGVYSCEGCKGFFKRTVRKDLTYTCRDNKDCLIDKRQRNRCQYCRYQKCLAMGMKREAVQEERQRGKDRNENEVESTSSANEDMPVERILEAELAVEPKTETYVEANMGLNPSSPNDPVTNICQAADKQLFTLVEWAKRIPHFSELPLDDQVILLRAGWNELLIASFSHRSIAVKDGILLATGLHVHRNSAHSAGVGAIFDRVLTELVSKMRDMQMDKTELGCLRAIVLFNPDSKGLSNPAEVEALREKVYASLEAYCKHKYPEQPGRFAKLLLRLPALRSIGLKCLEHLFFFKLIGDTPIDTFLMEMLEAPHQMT
# Vitamin D3 receptor (Homo sapiens), sequence (P11473 whole entry, looked up): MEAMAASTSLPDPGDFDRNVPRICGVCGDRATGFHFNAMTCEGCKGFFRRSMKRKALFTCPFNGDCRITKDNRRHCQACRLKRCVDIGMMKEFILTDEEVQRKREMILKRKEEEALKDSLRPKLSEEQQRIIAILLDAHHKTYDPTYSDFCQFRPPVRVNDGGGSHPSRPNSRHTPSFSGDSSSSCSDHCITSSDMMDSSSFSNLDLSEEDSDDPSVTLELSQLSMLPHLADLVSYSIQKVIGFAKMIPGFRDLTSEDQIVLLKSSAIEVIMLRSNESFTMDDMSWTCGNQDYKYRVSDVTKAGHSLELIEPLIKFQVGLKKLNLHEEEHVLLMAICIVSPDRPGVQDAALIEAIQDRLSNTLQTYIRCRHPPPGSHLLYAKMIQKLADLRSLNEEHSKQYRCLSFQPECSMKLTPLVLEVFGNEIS
# Thyroid hormone receptor beta (Homo sapiens), sequence (P10828 whole entry, looked up): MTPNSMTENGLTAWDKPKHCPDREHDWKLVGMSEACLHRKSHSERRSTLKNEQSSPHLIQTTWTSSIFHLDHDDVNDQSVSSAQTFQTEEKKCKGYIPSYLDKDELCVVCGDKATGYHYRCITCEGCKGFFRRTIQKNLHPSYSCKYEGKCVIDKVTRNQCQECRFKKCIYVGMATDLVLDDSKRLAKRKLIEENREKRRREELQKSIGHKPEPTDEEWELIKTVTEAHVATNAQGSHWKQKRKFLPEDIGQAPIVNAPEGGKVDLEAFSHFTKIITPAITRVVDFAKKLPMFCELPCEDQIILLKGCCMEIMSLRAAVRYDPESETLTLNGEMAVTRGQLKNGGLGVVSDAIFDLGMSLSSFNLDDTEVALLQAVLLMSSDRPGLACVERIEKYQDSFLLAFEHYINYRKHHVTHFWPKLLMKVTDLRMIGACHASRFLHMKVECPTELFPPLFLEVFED
# Nuclear receptor ROR-gamma (Homo sapiens), sequence (P51449 whole entry, looked up): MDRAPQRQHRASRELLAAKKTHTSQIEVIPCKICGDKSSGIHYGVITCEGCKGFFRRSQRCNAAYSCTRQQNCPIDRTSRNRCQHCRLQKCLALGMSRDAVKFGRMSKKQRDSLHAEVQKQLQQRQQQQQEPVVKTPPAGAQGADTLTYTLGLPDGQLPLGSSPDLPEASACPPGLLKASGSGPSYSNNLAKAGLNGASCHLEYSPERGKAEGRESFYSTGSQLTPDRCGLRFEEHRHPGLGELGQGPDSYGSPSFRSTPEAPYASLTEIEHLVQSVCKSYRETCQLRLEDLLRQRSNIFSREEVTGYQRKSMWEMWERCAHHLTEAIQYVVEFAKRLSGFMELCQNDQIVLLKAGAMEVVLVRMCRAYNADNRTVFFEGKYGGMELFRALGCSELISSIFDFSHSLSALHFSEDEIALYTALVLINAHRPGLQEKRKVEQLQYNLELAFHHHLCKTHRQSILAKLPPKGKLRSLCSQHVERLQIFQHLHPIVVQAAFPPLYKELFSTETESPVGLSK
structure (smiles),measurement,setting,value
Cl/C=C\Cl,Potency,[1],> 92 µM (inactive)
same,Potency,[2],inactive
same,Potency,[3],inactive
same,outcome,[4],inactive
same,outcome,[5],inactive
same,Potency,[6],inactive
same,Potency,[7],inactive
same,Potency,[8],inactive
same,Potency,[9],inactive
same,Potency,[10],inactive
same,outcome,[11],inactive
same,max response,[12],-20.4%
same,outcome,[13],inactive
same,activity change % (negative = inhibition),[14],0.348% (inactive)
same,Potency,[15],inactive
same,Potency,[16],inactive
same,max response,[17],-3.68% (inactive)
same,max response,[18],-1.83% (inactive)
Brc1ccc(Oc2ccc(Br)cc2Br)c(Br)c1,outcome,[4],inactive
same,outcome,[5],inactive
same,Potency,[6],inactive
same,Potency,[7],inactive
same,Potency,[8],inactive
same,Potency,[19],inactive
same,Potency,[9],inactive
same,Potency,[10],inactive
same,outcome,[11],inactive
same,activity change % (negative = inhibition),[14],4.48% (inactive)
same,Potency,[20],inactive
same,Potency,[16],inactive
c1ccc2c(c1)-c1cccc3c1c-2cc1ccccc13,Potency,[16],inactive
C=CC(=O)OCCO,Potency,[2],inactive
same,outcome,[5],inactive
same,Potency,[6],inactive
same,Potency,[7],inactive
same,Potency,[19],inactive
same,outcome,[11],inactive
same,max response,[12],-8.13%
same,outcome,[13],inactive
same,activity change % (negative = inhibition),[14],12.5% (inactive)
same,Potency,[15],inactive
same,Potency,[20],inactive
same,max response,[17],-2.67% (inactive)
[C-]1=CC=CC1.[C-]1=CC=CC1.[Cl-].[Cl-].[Ti+4],Potency,[2],inactive
same,"viability change, negative = cytotoxic",[3],-81.6% (active)
same,outcome,[4],inactive
same,outcome,[5],inactive
same,Potency,[6],inactive
same,Potency,[7],inactive
same,Potency,[19],inactive
same,max response,[18],-17.8% (inactive)
Nc1ccc(-c2ccc(N)c(Cl)c2)cc1Cl,Potency,[2],inactive
same,Potency,[3],12.6 µM (active)
same,outcome,[4],inactive
same,outcome,[5],inactive
same,Potency,[6],inactive
same,Potency,[8],inactive
same,Potency,[19],25.1 µM (active)
same,Potency,[9],inactive
same,Potency,[10],inactive
same,outcome,[11],inactive
same,activity change % (negative = inhibition),[14],-10.6% (inactive) and -0.523% (inactive)
same,Potency,[15],42.2 µM (active)
same,Potency,[20],37.6 µM (active)
same,max response,[18],-8.22% (inactive) and -17.1% (inactive)
N#C/C=C/C#N,Potency,[3],15.8 µM (active)
same,outcome,[4],inactive
same,outcome,[5],inactive
same,Potency,[6],inactive
same,Potency,[7],inactive
same,Potency,[8],31.6 µM (active)
same,Potency,[19],inactive
same,Potency,[9],31.6 µM (active)
same,Potency,[10],25.1 µM (active)
same,activity change % (negative = inhibition),[14],-13.1% (inactive)
same,Potency,[15],inactive
same,Potency,[20],inactive
same,Potency,[16],23.7 µM (active)
same,max response,[17],-28.1% (inactive)
O=[N+]([O-])c1cccc(CCl)c1,Potency,[1],> 92 µM (inactive)
same,Potency,[2],inactive
same,outcome,[4],inactive
same,outcome,[5],inactive
same,Potency,[6],inactive
same,Potency,[9],79.4 µM (active)
same,Potency,[10],inactive
same,outcome,[11],inactive
same,max response,[12],10.9%
same,outcome,[13],inactive
same,activity change % (negative = inhibition),[14],-16.3% (inactive)
same,Potency,[15],inactive
same,Potency,[20],inactive
same,Potency,[16],33.5 µM (active)
same,max response,[17],-3.2% (inactive)
Oc1cc(Cl)c(Cl)c(Cl)c1,Potency,[2],31.6 µM (active)
same,outcome,[4],inactive
same,Potency,[6],inactive
same,Potency,[8],inactive
same,Potency,[19],inactive
same,outcome,[11],inactive
same,Potency,[15],33.5 µM (active)
same,Potency,[20],37.6 µM (active)
same,Potency,[16],13.3 µM (active)
same,max response,[17],-10.7% (inactive)
same,max response,[18],-15.1% (inactive)
Oc1cc(Cl)c(Cl)c(Cl)c1Cl,Potency,[2],31.6 µM (active)
same,outcome,[4],inactive
same,outcome,[5],inactive
same,Potency,[6],inactive
same,Potency,[7],inactive
same,Potency,[8],inactive
same,Potency,[10],inactive
same,Potency,[16],23.7 µM (active)
same,max response,[18],-11.3% (inactive)
Clc1ccc(C(c2ccccc2Cl)C(Cl)(Cl)Cl)cc1 (stereo unspecified),outcome,[4],inactive
same,Potency,[6],inactive
same,Potency,[8],inactive
same,Potency,[9],inactive
same,Potency,[10],inactive
same,outcome,[11],inactive
same,max response,[17],-11.9% (inactive) and 2.81% (inactive)
CN(C)c1ccc(N=Nc2ccccc2)cc1,outcome,[5],inactive
same,Potency,[6],inactive
same,Potency,[8],inactive
same,Potency,[10],inactive
same,outcome,[11],inactive
same,max response,[12],-0.567%
same,outcome,[13],inactive
same,activity change % (negative = inhibition),[14],-4.36% (inactive)
same,max response,[17],-5.92% (inactive)
same,max response,[18],-8.55% (inactive)
